# Screens as filed in PubChem BioAssay.
# IL1B secr inh: blocks inflammasome-driven IL-1 beta release | THP-1 LPS/ATP IL-1B secretion, AlphaLISA, 16 h; active compounds read low | activity change, % at 57.5 µM | hit rate 4.7% among 360,000 | AID 743279; in the data active = activity change below about -50%; inconclusive = mostly about -30% to -49%
#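 Secreted IL-1B measured by AlphaLISA bead assay after 16 h compound exposure of THP-1 cells; compounds (final up to 57.5 uM) added 1 h before LPS (250 ng/mL) and ATP (1.25 mM) stimulation; lower signal means less secretion.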
# D3 ag: D3 dopamine receptor (human) agonism. P35462. D3R DiscoveRx beta-arrestin cells, luminescence, 90 min. max activation, %. hit rate 0.58% among 410,000; in the data active = max activation above about 30%
# Target sequence (P35462 whole entry, looked up): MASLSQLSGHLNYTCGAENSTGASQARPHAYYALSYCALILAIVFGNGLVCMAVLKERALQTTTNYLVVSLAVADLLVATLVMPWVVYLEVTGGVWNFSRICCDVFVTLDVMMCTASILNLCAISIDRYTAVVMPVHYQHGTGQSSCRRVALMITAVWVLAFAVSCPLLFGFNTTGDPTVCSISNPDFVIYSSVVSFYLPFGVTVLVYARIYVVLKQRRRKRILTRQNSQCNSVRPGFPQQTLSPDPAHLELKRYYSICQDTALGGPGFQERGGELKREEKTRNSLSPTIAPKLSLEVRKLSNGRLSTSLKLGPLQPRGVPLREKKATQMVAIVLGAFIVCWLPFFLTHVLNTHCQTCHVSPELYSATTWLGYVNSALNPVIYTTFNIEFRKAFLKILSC
#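 Agonist-mode cell screen: cells plated at 1500/well and incubated overnight at 37 °C, then exposed to library compounds for 90 min at 37 °C. Detection reagent was added for 30–60 min at room temperature, and luminescence was read.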
# TDP1 cell CPT: growth inhibition of DT40 Tdp1-/-;hTDP1 cells with camptothecin (screen for TDP1 inhibitors). chicken DT40 Tdp1-/-;hTDP1 cells + 20 nM CPT, ATP luminescence, 48 h. Potency, µM (titrated, usually from 46.2 µM), hits mostly inhibitors. hit rate 12% among 420,000; also: nearly all actives have a fitted effect of over 55% in size
#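 Chicken DT40 Tdp1-/- cells complemented with human TDP1, 400 cells/well, exposed to compounds plus 20 nM camptothecin for at least 48 h at 37 C; viability read as ATP content by CellTiter-Glo luminescence.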
# TDP1 cell noCPT: qHTS for Inhibitors of human tyrosyl-DNA phosphodiesterase 1 (TDP1): qHTS in cells in absence of CPT. DT40 Tdp1-/- hTDP1 cells, no CPT, ATP luminescence, 48 h. Potency, µM (top dose mostly 46.2 µM), actives largely listed as inhibitors. hit rate 15% among 420,000; also: nearly all actives have a fitted effect of over 55% in size
#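 Readout: luminescence from CellTiter-Glo after 30 min in the dark at RT. Cells: DT40 Tdp1-/- with stable hTDP1, 400/well. Exposure: compounds alone, ≥48 hr, 37 °C.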
# ClpP mod: qHTS Assay for Activators of ClpP; ATP-dependent Clp protease proteolytic subunit (Bacillus subtilis (strain 168)), P80244; purified B. subtilis ClpP, FRET peptide cleavage, 20 min; Potency, µM (top dose mostly 57.5 µM); hit rate 1.9% among 340,000; AID 651965, 2013; active = well fitted falling curve with a large enough effect; inconclusive = small, poorly fitted or top-dose-only effect; inactive = no such curve, though single readings can be large or run the other way; also: the source files actives as falling curves though it sought activators and does not explain the sign; nearly all actives have a fitted effect of over 65% in size
#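 Purified B. subtilis ClpP, 10 microg/mL final in Tris/HCl pH8 with KCl, BSA, glycerol and Tween-20, cleaved an Abz/nitrotyrosine-quenched decapeptide. Fluorescence (ex 320, em 430) was read at 0 and 20 min at room temperature. Delta was normalized to 5.8 microM ADEP and DMSO/no-enzyme controls.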
# DRD3 antagonist: D3 dopamine receptor (human) antagonism; P35462; D3R cells, DiscoveRx beta-arrestin luminescence, antagonist mode; active compounds read low; max response, negative = inhibition, %; hit rate 2.5% among 360,000; in the data active = max response below about -50%; inconclusive = no clear call, values can overlap the other calls
#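 Cells expressing the human receptor were seeded at 1500 cells/well, incubated overnight at 37 degrees C in 5% CO2, then exposed to library compounds with dopamine controls for 90 minutes at 37 degrees C before luminescent detection.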
# ClpP inh valid: inhibits B. subtilis ClpP protease, hit validation; Potency, µM (titrated, usually from 57.5 µM), hits mostly inhibitors; purified B. subtilis ClpP, FRET-FV substrate cleavage, 20 min; hit rate 40% among 470; shares compounds with ClpP mod; also: nearly all actives have a fitted effect of over 70% in size
# A number is an active result; - = inactive; ? = inconclusive; . = not tested or not shown. Compounds with a hit are over-represented: about 21% of the library has one in this group of screens. Unless noted, calls follow the shape of the dose curve; as a rule, active = well fitted inhibition curve with a large enough effect; inconclusive = small, poorly fitted or top-dose-only effect; inactive = flat fitted curve, though single readings scatter.
SMILES,IL1B secr inh,D3 ag,TDP1 cell CPT,TDP1 cell noCPT,ClpP mod,DRD3 antagonist,ClpP inh valid
COc1ccc(OC)c(/C=C/C(=O)OCC(=O)Nc2nnc(-c3ccccc3)o2)c1,-,-,-,-,?,-,.
Cn1c(C(=O)NCCC2=CCCCC2)cc2c(=O)n3ccccc3nc21,-,-,-,-,7.9µM,-,-
Cc1cccc(NS(=O)(=O)c2ccc(Br)s2)n1,-,-,-,-,-,-,.
Cc1nn(C)cc1S(=O)(=O)NCc1ccc2c(c1)OCO2,-,-,-,-,-,-,.
N[C@@H]1CCN(O)C1=O,.,.,-,-,.,.,.
CC1CCN(S(=O)(=O)c2ccc3c(c2)CCN3C(=O)Nc2cccc(Br)c2)CC1,.,-,-,-,-,.,?
CCN(CC(=O)Nc1c(F)cccc1F)C(=O)CC1CCCCC1,-,-,-,-,-,-,.
O=C(CSCc1cnn(-c2ccccc2)c1-n1cccc1)NCC1CCCO1 (centres undefined),-,-,?,?,-,-,.
COc1ccc(CNC(=O)/C=C/c2ccccc2[N+](=O)[O-])cc1,-,-,-,-,-,-,.
Cn1c(NCCN2CCOCC2)nc2c1c(=O)n(Cc1cccc(Cl)c1)c(=O)n2C,-,-,?,?,3.2µM,-,-
Cc1cc(Cl)ccc1Oc1nc(-c2ccc(F)cc2)ccc1C#N,-,-,?,-,-,-,?
COc1ccc(NC(=O)c2cc(-c3cc(F)ccc3OC)n[nH]2)cn1,.,-,?,?,-,-,.
CCOc1cc(C2c3c(oc4ccccc4c3=O)C(=O)N2Cc2ccccc2Cl)ccc1O (centres undefined),.,-,?,?,-,.,.
Cc1nc(-c2ccc(Cl)cc2)sc1C1(C)CC(c2c(Cl)cccc2Cl)=NO1 (centres undefined),-,-,?,?,10µM,-,27µM
CCCN(CCC(=O)Nc1cc(OC)cc(OC)c1)CC1CC1,-,-,-,-,-,-,-
Clc1ccc2nc3ccccn3c2c1,-,-,-,-,2.5µM,-,?
COC(=O)[C@]12CCCCC=C1N(Cc1cccc3ccccc13)C(=O)[C@H](CC(=O)N1CCN(C(=O)c3ccco3)CC1)C2,-,-,?,?,-,-,.
COc1ccc2c(c1)[C@H]1[C@H](CO2)[C@H](c2ccccc2)[C@]2(C)C(=O)N(CC3CCCO3)CC(=O)N12 (some centres undefined),-,-,?,?,-,-,.
Cc1ccc(NC(=O)c2ncn(CCCNCc3ccccn3)n2)cc1C,-,-,-,-,-,-,.
COc1cc2c(cc1NC(=O)C(C)N1CCN(S(=O)(=O)c3ccc(C)c(C)c3)CC1)oc1ccccc12 (centres undefined),-,31,-,-,3.2µM,-,?
c1nc2n(n1)C1=C(CCCC1)C1(CCCCC1)N2,-,-,-,-,10µM,-,-
COc1ccc(-c2nnc(-c3ccc(OCC(C)C)cc3)o2)cc1,-,-,-,-,7.9µM,-,19µM
Cc1cc(C)c2c(CC(=O)Nc3c(C(=O)Nc4ccc(Cl)cc4)oc4ccccc34)coc2c1,.,-,?,?,7.9µM,.,-
CCC(C)(Oc1ccc(C2(c3ccc(OC(C)(CC)C(=O)O)cc3)CCCCC2)cc1)C(=O)O (centres undefined),.,-,-,-,.,.,.
Cc1ccc(C2(C)NC(=O)N(CC(=O)Nc3ccc(S(=O)(=O)Nc4nccs4)cc3)C2=O)cc1 (centres undefined),-,-,-,-,-,-,.
CC1=C(c2ccc(C)c(C)c2)S(=O)(=O)N(Cc2ccc(C(=O)NCc3cccc(C)c3)cc2)C1=O,.,-,?,?,10µM,.,15µM
O=C1c2ccccc2C(=O)N1CC(=O)N1c2ccccc2CCc2ccccc21,-,-,-,?,-,-,.
COc1cccc(C2C(C(=O)Nc3nc4ccccc4s3)=C(C)NC3=C2C(=O)CC(C)(C)C3)c1OC (centres undefined),-,-,?,?,-,-,8.6µM
